This note sets out measurements from PubChem BioAssay (Tox21).

Several values for one entry are separate records, joined by “and”; a condition that tells them apart may be missing. Equal values may be shown once. Records with an inconclusive call do not appear. Entries that show only a call come without a potency. A structure can be active in one record and inactive in another. Activity calls are given as the source filed them. The call rests on the fitted dose curve; in most records, active means well fitted cell-killing curve with a large enough effect in the repeat runs; inconclusive means weak or mixed curves, or effect the other way; inactive means flat fitted curve, though single readings scatter.
Potency means the concentration at half of the fitted maximal effect.

This test is described as follows: qHTS RealTime-Glo MT Cell Viability Assay in HEK293 cells - 24 hour (AID 1224886). Further: nearly all actives have a fitted effect of over 50% in size. The following applies: RealTime-Glo luminescence; series mostly up to 76.8 µM. The essentials:
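HEK293 cells were seeded at 600 cells/well together with NanoLuc luciferase and cell-permeant prosubstrate, preincubated 5 h at 37 C/5% CO2, then given compound in DMSO by pintool. Luminescence from viable-cell prosubstrate reduction was read repeatedly over 40 h.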
With `CC(C)=CC1C(C(=O)OCc2cccc(Oc3ccccc3)c2)C1(C)C` (configuration not stated), the Potency result is “inactive”.
With `CNC(=O)Oc1cccc2c1OC(C)(C)C2`, the Potency entry was “inactive”.
With `CN(C)c1ccccc1`, the Potency entry was “inactive”.
On to `Cc1ccc([N+](=O)[O-])cc1`, for which the Potency result is “inactive”.
For the molecule `CSc1nc(NC(C)C)nc(NC(C)C)n1`, the Potency result was “inactive”.
Regarding `CNC(=O)CSP(=S)(OC)OC`, the Potency result is “inactive”.
Consider `CCCCCCCCCc1ccc(O)cc1`, for which the Potency was 7.84 µM (active) and 4.9 µM (active).
For the molecule `C[N+](C)(C)CC(=O)O`, the Potency entry is “inactive”.
Take `Oc1ccc(Cl)cc1Cc1ccccc1`: the Potency is 21.9 µM (active) and 19.7 µM (active).
On to `CS(=O)(=O)NC(=O)c1cc(Oc2ccc(C(F)(F)F)cc2Cl)ccc1[N+](=O)[O-]`, for which the Potency entry was “inactive”.
As to `NC(=O)CN1CCCC1=O`, the Potency result was “inactive”.
In the case of `CC1(C)C(C(=O)OC(C#N)c2cccc(Oc3ccccc3)c2)C1(C)C` (configuration not stated), the Potency entry was “inactive”.
Regarding `O=P(OCCCl)(OCCCl)OCCCl`, the Potency entry was “inactive”.
The entry for `OCCOCCO` is “inactive”; for `O=C(O)c1nn(Cc2ccc(Cl)cc2Cl)c2ccccc12` it is “inactive”; for `O=C1CCCO1` it is “inactive”.
As for `CC(C)(C#N)N=NC(C)(C)C#N`, the entry is “inactive”; as for `CCOP(=S)(OCC)SCn1c(=O)oc2cc(Cl)ccc21`, 26.3 µM (active) and 21.9 µM (active); as for `CCCCCCCCCC(CC)c1ccc(S(=O)(=O)O)cc1` (configuration not stated), 44.1 µM (active) and inactive.
For `ClC(Cl)(Cl)Br`, the Potency entry was “inactive”.
The entry for `CCCCOC(=O)COC(=O)c1ccccc1C(=O)OCCCC` is “inactive”; for `Nc1ccc2ccccc2c1` it is “inactive”.
With `ClCC(Cl)CCl`, the Potency entry is “inactive”.
As for `CCOP(=O)(OCC)OCC`, the entry is “inactive”; as for `C[C@]12CCC(=O)C=C1CC[C@@H]1[C@@H]2CC[C@@]2(C)[C@H]1CC[C@]2(C)O`, 19.7 µM (active).
For the molecule `CC(C)(c1ccccc1)c1ccc(O)cc1`, the Potency was 43.3 µM (active) and 24.5 µM (active).
As to `N#Cc1nn(-c2c(Cl)cc(C(F)(F)F)cc2Cl)c(N)c1S(=O)C(F)(F)F` (configuration not stated), the Potency is 19.6 µM (active).
For `COc1ccc(CO)cc1`, the Potency result is “inactive”.
On to `ClCc1ccccn1`, for which the Potency entry is “inactive”.
The entry for `CC(C)=CC1C(C(=O)OCN2C(=O)C3=C(CCCC3)C2=O)C1(C)C` (configuration not stated) is “inactive”.
Take `COP(=S)(OC)Oc1ccc(S(=O)(=O)N(C)C)cc1`: the Potency entry was “inactive”.
Take `N#CCCCCC#N`: the Potency result was “inactive”.
Regarding `COC(=O)Nc1nc2ccccc2[nH]1`, the Potency result is “inactive”.
On to `C[C@]12CC[C@H]3[C@@H](CCC4=CC(=O)CC[C@@H]43)[C@@H]1CC[C@@H]2O`, for which the Potency entry is “inactive”.
Regarding `O=[N+]([O-])c1ccc(Cl)c([N+](=O)[O-])c1`, the Potency was 11.1 µM (active) and 12.3 µM (active).
Turning to `CCC(=O)Nc1ccc(Cl)c(Cl)c1`, the Potency is 44.5 µM (active) and 43.6 µM (active).
Regarding `Oc1ccc(Cl)cc1Cl`, the Potency result was “inactive”.
